Compound activity: PubChem BioAssay, several laboratories
An excerpt weighted towards active compounds, which were near 9.6% of everything screened.
INS promoter inh: TRM-6 insulin promoter activity inhibition; TRM-6 cells (human fetal islet line), insulin promoter-eGFP reporter, imaging; reporter expression induced with tamoxifen; inhibition, % at 2 µM; AID 1273; 130,000 compounds, 0.9% hits;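 active means inhibition above the mean plus 3 SD, with well images judged a real hit on visual review, cut at about 60% in these data, passing the limit was not always enough; inconclusive means inhibition over the cutoff but images rejected on review; inactive means inhibition not above the cutoff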
Autophagy HCS: autophagy modulation, high-content screen; calls only at 10 µM (by protocol); 190,000 compounds, 0.98% hits; MEF GFP-LC3 puncta imaging; test concentration mostly 10 µM;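 active means percentage of spot-positive cells more than 3 SD above its plate mean, without a fluorescence outlier flag or 80% toxicity; inconclusive means no clear call, values can overlap the other calls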
Insulin prom up: MIN6 insulin promoter up-regulation; MIN6 insulin promoter-GFP reporter, high-content imaging; stronger effect = higher value; z-score at 5 µM; 190,000 compounds, 0.3% hits; AID 1625;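 active means z-score above 3 at 5 µM with at least 500 cells counted in the well; inconclusive means wells under 500 cells, flagged as cytotoxic or low count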
PTEN del growth: growth suppressors of cells with PTEN tumor suppressor deletion; viability, % at 10 µM; HCT116 PTEN-null viability, CellTiter-Glo, 60 h; stronger effect = lower value; 140,000 compounds, 1.2% hits;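 active means viability at or below a set limit, 4 SD under the median of all tested compounds, cut at about 3.7% in these data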;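 further: PTEN knockout HCT116 line with beta catenin targeted HCT116 as companion control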
Lmaj promast: Leishmania major promastigote growth inhibition | Leishmania major promastigotes, resazurin fluorescence viability | 200,000 compounds, 9% hits | inhibition, % at 10 µM | AID 1063; in the data active means inhibition above about 50%;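 further: promastigotes grown with compound for 44 hours at 28 °C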
bCat KO growth: beta-catenin-lacking colon tumor cell growth suppression | viability, % at 10 µM | HCT116 beta-catenin knockout viability, CellTiter-Glo, 60 h; stronger effect = lower value | 140,000 compounds, 1.5% hits;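 active means viability at or under a set limit, the compound median less 4 SD, cut at about 6% in these data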
A number is an active result; n = inactive; u = inconclusive; x = not tested or not shown; + = active, no number.

SMILES	INS promoter inh	Autophagy HCS	Insulin prom up	PTEN del growth	Lmaj promast	bCat KO growth
CSc1ccccc1NC(=O)CSc1nnnn1-c1ccccc1SC	n	n	n	n	67	n
c1ccc(-c2cccc(-c3ccccn3)n2)nc1	x	n	n	n	100.3	n
CCOC(=O)C1CCCN(Cc2ccccc2OCC)C1 (stereo unspecified)	n	n	n	n	n	n
O=C1/C(=C/c2ccc(Cl)cc2)NC(=S)N1Cc1cccnc1	x	n	n	x	84	x
O=C(c1ccc(Cn2cc([N+](=O)[O-])cn2)o1)N1N=C(C(F)F)CC1(O)C(F)F (stereo unspecified)	n	n	n	n	n	n
COc1cccc(C(C(=O)NCC2CCCO2)N(CC2CCCO2)C(=O)CN2C(=O)c3ccccc3S2(=O)=O)c1 (stereo unspecified)	x	n	n	x	n	x
COc1ccc(/C=C2\CCc3ccccc3C2=O)cc1OC	n	n	n	n	51	n
O=C(CN1CCN(CCO)CC1)Nc1ccccc1	n	n	n	n	n	n
Clc1ccc(OCCCN2CCCCC2)c(Br)c1	n	n	n	n	99	n
COc1cc(-c2nc(-c3ccccc3)c(-c3cc([N+](=O)[O-])ccc3C)[nH]2)cc(OC)c1OC	n	n	x	n	100	n
CCOc1ccc(NC(=S)NC2CC3CCC(C2)N3Cc2ccco2)cc1 (stereo unspecified)	x	n	n	x	68	x
C=CCN1C(=O)/C(=C2/Sc3ccc(OC)cc3N2C)SC1=Nc1cccc(O)c1	n	+	n	x	n	x
Cc1cc(C)n(Cc2ccc(NC(=O)c3nn(C)cc3[N+](=O)[O-])cc2)n1	n	n	n	1.8	n	5.3
Cc1ccc(N2C(=O)C3C4CC(=O)C(c5ccccc54)C3C2=O)cc1 (stereo unspecified)	n	n	n	n	n	n
CCOc1ccc(NC(C)C(=O)N/N=C/c2ccc([N+](=O)[O-])cc2)cc1 (stereo unspecified)	x	n	n	x	n	x
Cc1ccc(CNS(=O)(=O)c2cccc3nsnc23)cc1	x	n	n	x	n	x
O=C(Cc1ccc(-n2c(=S)[nH]c3ccccc3c2=O)cc1)N1CCC(N2CCCCC2)CC1	n	n	x	n	n	n
CC1COC(=O)C(NNc2ccc(Cl)c(Cl)c2)=N1 (stereo unspecified)	x	n	n	x	100	x
O=C(Nc1cccn(Cc2ccc(F)cc2)c1=O)NC1CCCCC1	n	n	n	n	83.3	n
CC(C)CCNC(=O)C(=O)NCCC1=CCCCC1	n	n	n	n	n	n
CCCC(c1nnnn1Cc1ccccc1)N1CCN(c2ccccc2OC)CC1 (stereo unspecified)	x	n	n	n	n	n
Nc1cc(S(=O)(=O)Nc2ccccc2Cl)ccc1N1CCCC1	x	x	n	x	x	x
CC(C)COP(=O)(OCC(C)C)C(O)c1ccccc1F (stereo unspecified)	x	n	x	n	n	n
Cn1c(=Nc2ccccc2)sc2ccccc21	n	n	n	n	n	n
COc1ccc(N(CC(=O)NCc2ccc3c(c2)OCO3)S(=O)(=O)c2c(C)nn(C)c2C)cc1	x	n	n	n	n	n
SMILES	INS promoter inh	Autophagy HCS	Insulin prom up	PTEN del growth	Lmaj promast	bCat KO growth
Cc1ccc(CNc2nc(N)c([N+](=O)[O-])c(NCc3ccccc3)n2)cc1	n	n	n	n	70	n
CCn1c(/C=C/Nc2ccccc2)[n+](CC)c2cc(Cl)c(Cl)cc21	n	n	n	1.3	100	1.5
O=[N+]([O-])c1cc(C(F)(F)F)ccc1N1CCCNCC1	x	n	n	x	79	x
CC1CN(C)C(C)c2c1oc1ccc([N+](=O)[O-])cc21 (stereo unspecified)	n	+	n	x	n	x
COc1cccc(C(=O)NCC2CCN(c3ccc(S(=O)(=O)N4CCOCC4)cc3)CC2)c1	x	n	x	n	64	n
O=C(OCCNc1nc(-c2ccccc2)nc2ccccc12)c1cccnc1	x	n	n	x	56.8	x
CCOc1ccc(NC(=S)NCc2cccnc2)cc1	x	x	n	x	x	x
COc1ccc(C(=O)NC(=S)Nc2ccc(Cc3ccncc3)cc2)cc1	n	n	n	x	n	x
Cc1ncc(CN2CCCC(CCC(=O)NCc3ccccc3F)C2)s1 (stereo unspecified)	n	n	x	x	77.2	x
Cc1ccccc1OCCNc1cc(N2CC(C)NC(C)C2)ccc1[N+](=O)[O-] (stereo unspecified)	x	+	n	x	100	x
Cc1ccc2nc(Cl)c(CN(C(=O)c3cnccn3)C3CCCCC3)cc2c1	n	n	x	n	53.1	n
CCc1nnc(NC(=O)c2cc(S(=O)(=O)N3CCCCC3)ccc2N2CCOCC2)s1	n	+	n	x	n	x
C=CCc1ccccc1OCC(O)CN1CCN(c2ccccc2F)CC1 (stereo unspecified)	n	n	n	n	68.7	n
Cc1ccc(C(=O)CCNc2ccccc2)o1	n	n	n	n	94	n
O=C(Nc1nnc(-c2cccs2)o1)c1ccco1	x	n	n	n	n	n
O=C(c1sc2ccccc2c1Cl)N(Cc1ccco1)C1CCS(=O)(=O)C1 (stereo unspecified)	n	n	n	n	96	n
Cc1ccc(C(=O)OCC(=O)Nc2cc(F)ccc2F)cc1NC(=O)c1ccco1	n	n	n	x	88	n
c1ccc(Cn2nnnc2C(c2cccs2)N2CCCCCC2)cc1 (stereo unspecified)	n	n	x	n	n	n
O=C(CSc1nnc(C2COc3ccccc3O2)o1)N1CCCC1 (stereo unspecified)	x	n	n	x	n	x
Cc1ccc(CNC(=O)/C=C/c2ccc(S(=O)(=O)NCc3ccco3)cc2)cc1	n	n	n	n	78	n
CCOC(=O)c1cc(-c2ccc(C)cc2)nc2nc(SC)[nH]c(=O)c12	n	n	n	n	56.0	n
S=C(Nc1ccccc1)Nc1nc2ccccc2n1CCOc1ccc(Br)cc1	x	n	n	2.1	n	1.6
C=CCn1c(-c2ccc(N)cc2)nc2ccccc21	x	n	n	n	n	n
CC(C)(CN1CCc2ccccc2C1)NS(=O)(=O)c1ccccc1	x	x	n	x	x	x
COc1ccc2c(C(=O)CN(C)C3CCCCC3)c[nH]c2c1	n	n	4.45	n	n	n
SMILES	INS promoter inh	Autophagy HCS	Insulin prom up	PTEN del growth	Lmaj promast	bCat KO growth
CC1CN(CCOc2ccc([N+](=O)[O-])cc2)CC(C)O1 (stereo unspecified)	n	n	n	n	85	n
CC1(C)CC(=O)C2=C(C1)OC(/N=C/N1CCOCC1)=C(C#N)C2c1ccccc1 (stereo unspecified)	n	n	n	n	n	n
O=C(N/N=C/c1cccc([N+](=O)[O-])c1)C1CC(=O)N(c2ccc(Cl)cc2)C1 (stereo unspecified)	n	n	n	n	95	n
Cc1cc(C)c2c(CN3CCN(C/C=C/c4ccccc4)CC3)cc(=O)oc2c1	n	n	n	n	n	n
COc1ccc(C)cc1NC(=O)CC(NC(C)=O)c1ccccc1 (stereo unspecified)	n	n	4.5	x	n	x
Cc1c(Cl)cccc1NC(=S)N1CCN(C(=O)C2CCCO2)CC1 (stereo unspecified)	x	n	n	n	n	n
CCN1CCN(CC(=O)Nc2cc(C)c(C)cc2[N+](=O)[O-])CC1	x	n	n	n	n	n
COc1cc(/C=N/NC(=O)c2nonc2N)cc(OC)c1OC	x	n	n	x	n	x
